Several values for one entry are separate records, joined by “and”; a condition that tells them apart may be missing. Equal values may be shown once. Inconclusive results are not listed. Activity calls are given as the source filed them. The call rests on the fitted dose curve; in most records, active means well fitted curve in the direction sought with a large enough effect; inconclusive means small, poorly fitted or top-dose-only effect, or another doubt; inactive means no such curve, though single readings can be large; an effect the other way counts as inactive or inconclusive.
Columns and labels:
[1] = qHTS of pediatric cancer cell lines to identify multiple opportunities for drug repurposing: Primary screen for U-2 OS cells (AID 1347096); further: nearly all actives have a fitted effect of over 50% in size
In short: (§1)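 Cells (500-1,000/well) rested 5 h, then received compounds for 48 h; metabolically active cells were measured by CellTiter-Glo luminescence. Final concentrations spanned up to 46 µM (MIPE, 11-point) or 0.59 nM-46 µM (NPC, 8-point) in primary screens, 11-point in follow-ups.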

[2] = qHTS of pediatric cancer cell lines to identify multiple opportunities for drug repurposing: Primary screen for SK-N-SH cells (AID 1347098); further: nearly all actives have a fitted effect of over 65% in size
In short: as §1

[3] = qHTS of pediatric cancer cell lines to identify multiple opportunities for drug repurposing: Primary screen for LAN-5 cells (AID 1347100)
In short: as §1

[4] = qHTS of pediatric cancer cell lines to identify multiple opportunities for drug repurposing: Primary screen for OHS-50 cells (AID 1347103); further: nearly all actives have a fitted effect of over 40% in size
In short: as §1

[5] = qHTS of pediatric cancer cell lines to identify multiple opportunities for drug repurposing: Primary screen for RD cells (AID 1347104); further: nearly all actives have a fitted effect of over 55% in size
In short: (§2)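 Quantitative HTS format: each compound titrated (MIPE 11 points from 0.78 nM, NPC 8 points from 0.59 nM) onto cells plated 5 hours earlier. After 48 h at 37 degrees C, CellTiter-Glo luminescence was recorded.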

[6] = qHTS of pediatric cancer cell lines to identify multiple opportunities for drug repurposing: Primary screen for NB1643 cells (AID 1347099); further: nearly all actives have a fitted effect of over 50% in size
In short: as §2

[7] = qHTS of pediatric cancer cell lines to identify multiple opportunities for drug repurposing: Primary screen for BT-12 cells (AID 1347101); further: nearly all actives have a fitted effect of over 25% in size
In short: as §1

[8] = qHTS of pediatric cancer cell lines to identify multiple opportunities for drug repurposing: Primary screen for Rh18 cells (AID 1347102); further: nearly all actives have a fitted effect of over 65% in size
In short: as §1

[9] = qHTS of pediatric cancer cell lines to identify multiple opportunities for drug repurposing: Primary screen for MG 63 (6-TG R) cells (AID 1347105); further: nearly all actives have a fitted effect of over 50% in size
In short: as §2

[10] = qHTS of pediatric cancer cell lines to identify multiple opportunities for drug repurposing: Primary screen for Saos-2 cells (AID 1347097); further: nearly all actives have a fitted effect of over 40% in size
In short: as §2

Measured: Potency
Potency means the concentration at half of the fitted maximal effect.

CNCC[C@H](Oc1cccc2ccccc12)c1cccs1
inactive: [1] | [3]
active: [2] 19.4 µM and 5.41 µM | [4] 15.5 µM | [5] 26.6 µM and 4.69 µM

OCc1ccc(-c2nn(Cc3ccccc3)c3ccccc23)o1
active: [4] 1.72 µM
not listed: [10]
inactive: all other assays above

COc1cc([C@@H]2c3cc4c(cc3[C@H](O)[C@H]3COC(=O)[C@H]23)OCO4)cc(OC)c1OC
active: [3] 7.5 nM and 1 nM | [7] 55 nM and 1.9 nM | [4] 30.9 nM and 1 nM
not listed: [6] | [10]
inactive: all other assays above

CCCN[C@H]1CCc2nc(N)sc2C1
not listed: [8] | [10]
inactive: all other assays above

COc1ccc2cc3[n+](cc2c1OC)CCc1cc2c(cc1-3)OCO2
active: [3] 10.6 µM and 16.6 µM | [7] 3.09 µM and 4.32 µM | [4] 4.37 µM and 7.69 µM | [5] 10.5 µM | [9] 26.6 µM
inactive: [1] | [2]

COc1c(N2CCNC(C)C2)c(F)cc2c(=O)c(C(=O)O)cn(C3CC3)c12 (centres undefined)
not listed: [8] | [10]
inactive: all other assays above

CN(CCOc1ccc(CC2SC(=O)NC2=O)cc1)c1ccccn1 (centres undefined)
not listed: [10]
inactive: all other assays above

CC(C)(C)NC(=O)[C@H]1CC[C@H]2[C@@H]3CC[C@H]4NC(=O)C=C[C@]4(C)[C@H]3CC[C@]12C
inactive: [1]
active: [10] 14.8 µM | [4] 12.2 µM

NC(=O)c1ccc2[nH]ccc2c1
not listed: [4] | [8] | [10]
inactive: all other assays above

CC1CC2C3CCC4=CC(=O)C=C[C@]4(C)[C@@]3(F)[C@@H](O)C[C@]2(C)[C@@]1(O)C(=O)CO (some centres undefined)
inactive: [1] | [2] | [3] | [8] | [4] | [9]

O=C(O)c1cccnc1
not listed: [10]
inactive: all other assays above

CC(C)NCC(O)c1ccc(NS(C)(=O)=O)cc1 (centres undefined)
not listed: [10]
inactive: all other assays above

CCN(C)C(=O)Oc1cccc([C@H](C)N(C)C)c1
not listed: [10]
inactive: all other assays above

CCC(C)(C)c1ccc(CC(C)CN2C[C@@H](C)O[C@@H](C)C2)cc1 (some centres undefined)
not listed: [4] | [6] | [10]
inactive: all other assays above

CCn1cc(C(=O)O)c(=O)c2cc(F)c(N3CCN(C)CC3)cc21
not listed: [6] | [8] | [10]
inactive: all other assays above

COc1cc2c(Nc3ccc(Br)cc3F)ncnc2cc1OCC1CCN(C)CC1
inactive: [1] | [10] | [7]

CCc1c2c(nc3ccc(OC(=O)N4CCC(N5CCCCC5)CC4)cc13)-c1cc3c(c(=O)n1C2)COC(=O)[C@]3(O)CC
active: [2] 7.7 µM | [6] 841 nM and 1.66 µM | [3] 1.33 µM and 372 nM | [7] 2.43 µM | [8] 18.7 µM | [4] 0.769 µM | [9] 21.1 µM and 1.48 µM
inactive: [1]

NNC(=O)c1ccncc1
not listed: [10]
inactive: all other assays above

CS(=O)(=O)c1ccc([C@@H](O)[C@@H](CO)NC(=O)C(Cl)Cl)cc1
not listed: [8] | [10]
inactive: all other assays above

COc1cc(NS(=O)(=O)c2ccc(N)cc2)nc(OC)n1
not listed: [6] | [8] | [10]
inactive: all other assays above

COc1ncnc(NS(=O)(=O)c2ccc(N)cc2)c1OC
not listed: [10]
inactive: all other assays above

CN(Cc1cc(Br)cc(Br)c1N)C1CCCCC1
not listed: [4] | [10]
inactive: all other assays above

Cc1oc(=O)oc1CN1CCN(c2cc3c(cc2F)c(=O)c(C(=O)O)c2n3C(C)S2)CC1 (centres undefined)
not listed: [6] | [10]
inactive: all other assays above

Nc1nc(=S)c2[nH]cnc2[nH]1
active: [1] 1.68 µM and 2.35 µM | [2] 6.87 µM and 5.41 µM | [6] 2.99 µM and 3.32 µM | [3] 2.35 µM | [7] 8.71 µM and 7.69 µM | [4] 872 nM and 1.72 µM
inactive: [9]

NC(=O)c1cccnc1
not listed: [10]
inactive: all other assays above

COc1cccc(N(C)C(=S)Oc2ccc3c(c2)CCCC3)n1
active: [4] 24.3 µM
not listed: [7] | [10]
inactive: all other assays above

C[C@@H]1C[C@H]2[C@@H]3CCC4=CC(=O)C=C[C@]4(C)[C@@]3(Cl)[C@@H](O)C[C@]2(C)[C@@]1(OC(=O)c1ccco1)C(=O)CCl
active: [1] 14.8 µM | [2] 19.2 µM | [6] 2.64 µM | [3] 10.5 µM | [7] 27.6 µM and 9.68 µM | [4] 15.5 µM and 15.3 µM | [5] 8.33 µM | [9] 23.5 µM

COc1ccc(-c2ccc3cc(C(=O)O)ccc3c2)cc1C12CC3CC(CC(C3)C1)C2
active: [4] 0.0153 µM
not listed: [3] | [9] | [10]
inactive: all other assays above

Nc1nc(N)c2nc(CNc3ccc(C(=O)NC(CCC(=O)O)C(=O)O)cc3)cnc2n1 (centres undefined)
inactive: [1] | [10] | [8] | [9]
active: [7] 0.0485 µM

O=P(O)(O)C(O)(Cc1cccnc1)P(=O)(O)O
not listed: [10]
inactive: all other assays above

Cc1cccc(N(C)C(=S)Oc2ccc3ccccc3c2)c1
inactive: [1] | [3] | [8] | [5] | [9]
active: [2] 15.2 µM | [4] 24.6 µM

S=P(N1CC1)(N1CC1)N1CC1
active: [6] 0.0935 µM | [3] 18.7 µM | [4] 24.3 µM
not listed: [10]
inactive: all other assays above

O=c1cc(O)c(Cl)c[nH]1
not listed: [5] | [6] | [10]
inactive: all other assays above

Cc1nnc(NS(=O)(=O)c2ccc(N)cc2)s1
inactive: [1] | [7]

O=C(N[C@H](CO)[C@H](O)c1ccc([N+](=O)[O-])cc1)C(Cl)Cl
inactive: [1] | [3] | [7] | [4] | [5] | [9]

C[C@@H](NCCCc1cccc(C(F)(F)F)c1)c1cccc2ccccc12
inactive: [1] | [3] | [7] | [9]

CC(C)Cn1cnc2c(N)nc3ccccc3c21
inactive: [1] | [8] | [9]

Cc1cccc(Nc2ccncc2S(=O)(=O)NC(=O)NC(C)C)c1
not listed: [2] | [6] | [10]
inactive: all other assays above

O=S(=O)(c1cccc2cnccc12)N1CCCNCC1
not listed: [2] | [10]
inactive: all other assays above

CCCOc1ccc(C(=O)OCCN(CC)CC)cc1N
not listed: [2] | [10]
inactive: all other assays above

O[C@@H](CNC[C@H](O)[C@H]1CCc2cc(F)ccc2O1)[C@@H]1CCc2cc(F)ccc2O1
active: [10] 26.4 µM | [2] 27.3 µM | [7] 27.3 µM | [4] 24.3 µM and 27.6 µM | [5] 33.2 µM

NCCCC(O)(P(=O)(O)O)P(=O)(O)O
not listed: [2] | [6] | [10]
inactive: all other assays above

CC(=O)Oc1ccccc1C(=O)Nc1ncc([N+](=O)[O-])s1
active: [10] 27 µM | [3] 27 µM and 15 µM | [7] 39.5 µM and 21.9 µM | [4] 22.2 µM | [5] 42.9 µM and 23.7 µM
inactive: [2] | [9]
